Experimental findings from PubChem BioAssay (NCI) are described below.

Each structure is given as a SMILES string. Compounds without any hit were thinned out: in the full panel of roughly 83,000, 20% have a hit.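 Interpretation: 100, growth as untreated; towards 0, rising growth inhibition; 0, no net growth; 0 to -100, cell death. Compounds scoring below 10 were considered active.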 A number with no mark means an inactive call. Calls of active or inactive are those of the source.

Among the test systems are T-47D breast; BT-549 breast; MDA-MB-435 melanoma; HCT-116 colon; HCC-2998 colon; KM12 colon; MCF7 breast; SW-620 colon.
Holding throughout (experiment): NCI-60 one-dose screen, 48 h (100 = growth as untreated, 0 = no growth, -100 = all killed)
What all share (conditions): 10 µM unless noted

On to `CC1=CNNc2c3ncnc-3ncn21`, for which the growth was 101% in the assay on T-47D breast; 106% in the assay on BT-549 breast; 111% with MDA-MB-435 melanoma; 102% with HCT-116 colon; 102% with HCC-2998 colon; 103% in the assay with KM12 colon.

On to `CCNCc1ccncc1`, for which the growth was 96.9% in the assay on T-47D breast; 114% in the assay with BT-549 breast; 95.6% in the assay with MDA-MB-435 melanoma; 96.6% with MCF7 breast; 104% in the assay on HCT-116 colon; 99.5% with HCC-2998 colon. Also, the growth with KM12 colon is 106%.

`Cc1sc2nc(CSc3nnc(-c4ccco4)o3)[nH]c(=O)c2c1C`: the growth in the assay on T-47D breast was 95.4%; with BT-549 breast, 102%; in the assay with SW-620 colon, 101%; with MCF7 breast, 104%; in the assay with HCT-116 colon, 115%; in the assay on HCC-2998 colon it was 124%. The growth in the assay with KM12 colon was 118%.

Consider `Cc1cc2c(c(=O)o1)C(c1ccc(OC(=O)N3CCOCC3)cc1)C(C#N)=C(N)O2` (stereo not given), for which the growth is 102% with T-47D breast; 104% in the assay with BT-549 breast; 105% with MDA-MB-435 melanoma; 98% in the assay with MCF7 breast; 104% in the assay with HCT-116 colon; 99.4% in the assay on HCC-2998 colon. The growth in the assay on KM12 colon was 105%.

For `O=C1Nc2cc(Cl)ccc2Oc2cc(Oc3ccccc3)ccc21`, the growth was 48.5% in the assay on T-47D breast; 56.4% with BT-549 breast; -3.81% (active) in the assay on MDA-MB-435 melanoma; 29% with MCF7 breast; 27.8% in the assay on HCT-116 colon; 60.6% in the assay on HCC-2998 colon. Besides, the growth in the assay on KM12 colon is 20%.

On to `CC1=C(C#N)C(C)(C)C(C#N)=C(C)N1`, for which the growth in the assay on T-47D breast was 96.6%; in the assay on BT-549 breast, 100%; with MDA-MB-435 melanoma it was 105%; in the assay with MCF7 breast it was 96.7%; in the assay with HCT-116 colon, 104%; in the assay on HCC-2998 colon, 108%. Besides, in the assay on KM12 colon, the growth is 103%.

Consider `COc1ccc(C(=O)/C=C/c2ccc(/C=C/c3cc(OC)c(OC)c(OC)c3)cc2)cc1`, for which the growth with T-47D breast is 43.4%; with BT-549 breast, 41.6%; in the assay with MDA-MB-435 melanoma it was 41%; with MCF7 breast, 30.6%; in the assay on HCT-116 colon it was 17.5%; in the assay on HCC-2998 colon, 94.1%. The growth with KM12 colon is 29.2%.

For the compound `O=C(NNC(=S)Nc1ccccc1)c1ccccn1`, the growth in the assay with T-47D breast was 53.2%; in the assay on BT-549 breast, 55.1%; in the assay with MDA-MB-435 melanoma, 48.4%; in the assay with MCF7 breast it was 27.2%; with HCT-116 colon it was 26.7%; in the assay with HCC-2998 colon it was 40.6%. For the same compound, in the assay on KM12 colon, the growth was 32.1%.

Take `O=C(CCCn1c2c(sc3ccccc32)c(=O)n2nnc(-c3ccccc3)c12)NCCc1cnc[nH]1`: the growth was -25.4% (active) in the assay on T-47D breast; 72.2% in the assay on BT-549 breast; -95.1% (active) with MDA-MB-435 melanoma; -100% (active) in the assay with MCF7 breast; -100% (active) in the assay with HCT-116 colon; 25.7% with HCC-2998 colon. Besides, in the assay on KM12 colon, the growth is -63% (active).

Consider `CC(C)(C)c1ccc(S(=O)(=O)Oc2ccc3c4c(c(=O)oc3c2)CCCCC4)cc1`, for which the growth was 45.9% with T-47D breast; 46.6% in the assay on BT-549 breast; 11.9% in the assay on MDA-MB-435 melanoma; 32.3% with MCF7 breast; 36.6% in the assay on HCT-116 colon; 74.5% with HCC-2998 colon. In addition, in the assay with KM12 colon, the growth was 55.1%.

`CC/C=C\C[C@H]1C/C=C2/C(=O)C(Cl)=C[C@@H]2C/C=C\CCCC(=O)O1`: the growth in the assay with T-47D breast is -16.1% (active); in the assay on MDA-MB-435 melanoma, -74.8% (active); in the assay with SW-620 colon, -74.8% (active); in the assay on MCF7 breast it was -40.4% (active); in the assay on HCT-116 colon, -81% (active); in the assay on HCC-2998 colon, -80.2% (active). In the assay with KM12 colon, the growth was -74.3% (active).

With `CN(C)c1ccc(/C=C\N=Nc2ccc(Br)cc2)cc1`, the growth in the assay with T-47D breast is 37.1%; with BT-549 breast, 69.1%; with MCF7 breast, 36.8%; in the assay on HCT-116 colon it was 50.6%; in the assay on HCC-2998 colon it was 83%; with KM12 colon, 29.6%.

`COc1ccc(-n2cnc3c(sc4ncc(Cl)cc43)c2=O)cc1`: the growth with T-47D breast was 86.1%; in the assay on MDA-MB-435 melanoma it was 77.4%; in the assay with SW-620 colon it was 98.3%; in the assay on MCF7 breast it was 101%; with HCT-116 colon, 54.5%; in the assay on HCC-2998 colon, 116%.

`CC(=O)Nc1ccc(S(=O)(=O)NC(CCC(=O)Nc2ccc(Cl)cc2)C(=O)O)cc1` (stereo not given): the growth is 80.4% in the assay with T-47D breast; 85.2% in the assay on MDA-MB-435 melanoma; 99.6% in the assay with SW-620 colon; 84.8% in the assay with MCF7 breast; 102% in the assay with HCT-116 colon; 103% in the assay with HCC-2998 colon. For the same compound, the growth in the assay with KM12 colon was 94.5%.

Consider `COc1ccc(Cn2cc(COc3cc(/C=C/C(=O)c4cc(OC)c(OC)c(OC)c4)ccc3OC)nn2)cc1`, for which the growth with T-47D breast was 65.4%; in the assay on BT-549 breast it was 30.8%; in the assay on SW-620 colon, 19.8%; in the assay with HCT-116 colon, 17.9%; in the assay with HCC-2998 colon it was 110%; in the assay with KM12 colon, 15.8%.

Regarding `COc1cc2nc(SCc3cc(OC)c(OC)c(OC)c3)n(Cc3ccccc3)c(=O)c2cc1OC`, the growth is 35.9% in the assay on T-47D breast; 16.8% with BT-549 breast; 10.1% in the assay with MCF7 breast; 14.7% in the assay on HCT-116 colon; 40.9% with HCC-2998 colon; 15.4% in the assay on KM12 colon.

As to `COc1cc(C2C=C(C)N=C3SC(C)=NN32)cc(OC)c1OC` (stereo not given), the growth was 92.3% in the assay with T-47D breast; 112% with MDA-MB-435 melanoma; 112% in the assay with SW-620 colon; 91.6% in the assay on MCF7 breast; 106% in the assay with HCT-116 colon; 107% in the assay with HCC-2998 colon. Further, the growth in the assay with KM12 colon is 102%.

Turning to `COC1=CC(c2ccc[nH]2)=N/C1=C\c1[nH]c(C)c(C(=O)CCCCC(=O)Nc2ccccc2)c1C`, the growth in the assay on T-47D breast is 63.9%; in the assay on BT-549 breast it was 13.9%; with MCF7 breast it was -85.7% (active); in the assay with HCT-116 colon it was -100% (active); in the assay with HCC-2998 colon, 55.6%; with KM12 colon, -3.11% (active).
